Compound activity (PubChem)
ALOX12 inh – blocks human arachidonate 12S-lipoxygenase. AID 1671190. P18054. Potency, µM (doses to about 108 µM), inactives show at the top dose activity change, negative = inhibition, hits mostly inhibitors. 1.1% of 580,000 active. purified 12hLO, xylenol orange hydroperoxide absorbance; active = well fitted inhibition curve with a large enough effect; inconclusive = small, poorly fitted or top-dose-only effect, or another doubt; inactive = no such curve, though single readings can be large or run the other way; also: potency is read from the fitted curve at half-maximal effect; % is scaled to controls: 0 for no effect and ±100 for the full control effect
Target sequence (P18054 whole entry, looked up): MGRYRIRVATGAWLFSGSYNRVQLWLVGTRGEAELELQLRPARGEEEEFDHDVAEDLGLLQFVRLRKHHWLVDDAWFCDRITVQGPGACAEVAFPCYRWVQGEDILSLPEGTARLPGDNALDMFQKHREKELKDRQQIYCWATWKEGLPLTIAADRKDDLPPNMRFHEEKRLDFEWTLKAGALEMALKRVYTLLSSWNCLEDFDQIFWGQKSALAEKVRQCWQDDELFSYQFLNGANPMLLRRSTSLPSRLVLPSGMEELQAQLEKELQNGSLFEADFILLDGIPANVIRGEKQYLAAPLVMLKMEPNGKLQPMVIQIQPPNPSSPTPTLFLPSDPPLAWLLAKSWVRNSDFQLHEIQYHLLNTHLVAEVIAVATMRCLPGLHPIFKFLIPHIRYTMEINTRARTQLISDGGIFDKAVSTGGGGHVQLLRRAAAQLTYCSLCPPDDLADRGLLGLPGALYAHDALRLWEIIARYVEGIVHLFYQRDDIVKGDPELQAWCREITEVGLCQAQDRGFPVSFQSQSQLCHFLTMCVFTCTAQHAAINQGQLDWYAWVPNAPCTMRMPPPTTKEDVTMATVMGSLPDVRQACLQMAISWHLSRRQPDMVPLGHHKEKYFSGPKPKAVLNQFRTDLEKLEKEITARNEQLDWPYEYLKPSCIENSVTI
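Purified human 12hLO (150 nM final) in 25 mM Hepes, 0.01% Triton X-100, pH 7.0 was preincubated 15 min at room temperature with compound. Then 40 uM arachidonic acid was added, 30 min. Hydroperoxide was read by Fe-XO absorbance ratio 573/405 nm.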
Chronic BCR inh – chronic active BCR signaling inhibition | 0.05% of 340,000 active | AID 493014 | Potency, µM (doses to about 46.1 µM), for the others: at the highest dose activity change, negative = inhibition, actives largely listed as inhibitors | ABC-DLBCL IkBa-CBG/CBR reporter, luminescence ratio, 4 h; active = well fitted inhibition curve with a large enough effect in the signal ratio, with a control signal flat, not every such curve was filed as active; inconclusive = small, poorly fitted or top-dose-only effect, or effect the other way, or a change in a side signal; the % refers to the signal ratio;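 also: potency is read from the fitted curve at half-maximal effect; plate controls were basal doxycycline-induced cells for no effect and cells given 10 µM MG132 for full effect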
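TMD8 ABC-DLBCL cells carrying doxycycline-inducible green luciferase fused to IkappaBalpha plus unfused red luciferase were exposed to compounds (up to 46 uM) for 4 hrs at 37C. Activity came from the overlap-corrected green/red luminescence ratio.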
hERG WT inh – inhibitors of human wildtype KCNH2 potassium channel; Q12809; U2OS, BacMam KCNH2, thallium flux FluxOr; stronger effect = lower value; activity change, % at 1.84 µM; 0.37% of 340,000 active; AID 720551;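 active = maximum activity change below -70%; inconclusive = maximum activity change between -70% and -50%; inactive = maximum activity change above -50%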; also: % is scaled to controls: 0 for no effect and ±100 for the full control effect
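U2OS cells were transduced with wild-type KCNH2 virus (2.03 x 10^8 / mL) for 4 h at room temperature, then cultured overnight at 37 C. Thallium flux was read with FluxOr dye. Rate constants were normalized to DMSO controls.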
ClpP mod – qHTS Assay for Activators of ClpP; ATP-dependent Clp protease proteolytic subunit (Bacillus subtilis (strain 168)), P80244; Potency, µM (titrated, usually from 57.5 µM), without a hit: at the top dose activity change, negative = active; purified B. subtilis ClpP, FRET peptide cleavage, 20 min; 1.9% of 340,000 active; active = well fitted falling curve with a large enough effect; inconclusive = small, poorly fitted or top-dose-only effect; inactive = no such curve, though single readings can be large or run the other way; also: potency is read from the fitted curve at half-maximal effect; the source files actives as falling curves though it sought activators and does not explain the sign; nearly all actives have a fitted effect of over 65% in size
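Purified B. subtilis ClpP, 10 microg/mL final in Tris/HCl pH8 with KCl, BSA, glycerol and Tween-20, cleaved an Abz/nitrotyrosine-quenched decapeptide. Fluorescence (ex 320, em 430) was read at 0 and 20 min at room temperature. Delta was normalized to 5.8 microM ADEP and DMSO/no-enzyme controls.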
LDHA block – inhibitors of human lactate dehydrogenase A; P00338; purified LDHA, NADH/diaphorase-resazurin fluorescence; stronger effect = lower value; activity change, % (values are at about 110 or 230 µM); 0.15% of 480,000 active; AID 1347041; in the data active = activity change below about -30%; inconclusive = mostly about -25% to -30%;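 also: plate controls were DMSO wells for no effect and wells without enzyme for full effect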
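Enzyme activity of human lactate dehydrogenase 5 (2 nM; 0.06 mM NADH, 0.2 mM pyruvate, 5 min, RT) is measured via a resazurin/diaphorase fluorescence readout of residual NADH.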
KCNH2 3.1 inh – blocks the human KCNH2 3.1 channel isoform; U2OS KCNH2 3.1, thallium flux FluxOr; stronger effect = lower value; activity change, % (tested at about 1.8 µM); 0.95% of 340,000 active;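 active = maximum activity change below -70%; inconclusive = maximum activity change from -70% to -50%; inactive = maximum activity change above -50%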;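 also: thallium influx rate constant from kinetic fluorescence after stimulation buffer; % is scaled to controls: 0 for no effect and ±100 for the full control effect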
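Steps: virus added to U2OS suspension (4 h, RT, dark); medium with 10% FBS added, cells plated, 37 C overnight; FluxOr/Red40 loading buffer 45 min RT; stimulation buffer, 2 min kinetic read; rate constant normalized.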
An asterisk follows results filed as active; ? = inconclusive; · = no result given; ! = not confirmed by another sample; [ ] = another dose, or the depositor's remark. The list is not random: actives were taken first. Their share in the collection is about 3%.

SMILES	ALOX12 inh	Chronic BCR inh	hERG WT inh	ClpP mod	LDHA block	KCNH2 3.1 inh
CCOP(=O)(Nc1cccc2oc(=O)c3ccccc3c12)OCC	1.7%	·	-0.6	11.2µM*	-20.2	-7.6
CCNc1nc(-c2ccc(S(=O)(=O)N3CCCCCC3)cc2)cs1	?	·	·	·	-1.7	·
c1ccc2[nH]c(-c3ccnc4ccccc34)nc2c1	?	?	16.5	15.8µM*!	-3.1	0.4
O=C(CCNc1c(-c2ccccc2)nc2cnccn12)N1CCCC1	-13.6%	·	·	·	·	·
CC(Nc1oc(Cc2cccc3ccccc23)nc1C#N)c1ccccc1 (stereo not given)	3.4%	·	·	·	-12.0	·
Cc1cc(C)n2c(Br)c(CSc3nc4ccccc4o3)nc2n1	?	-0.9%	-10.5	28.2µM*	2.5	-33.9
CCc1nnc(Cn2cnc3scc(-c4ccc(Cl)cc4)c3c2=O)o1	8.5%	·	·	·	0.2	·
COc1cc(OC)c2c(-c3cccc(-c4cccc(C)c4)c3)cc(=O)oc2c1	-5.3%	?	-5.0	22.4µM*	-9.1	-11.0
C/C(=N/Nc1c(F)c(F)nc(F)c1F)c1ccc(Cl)c([N+](=O)[O-])c1	8.8%	·	·	·	1.1	·
Cc1nc2c(C(=O)NCc3ccc4c(c3)OCO4)c[nH]n2c(=O)c1Cl	?	5.7%	6.2	31.6µM*	1.7	5.7
O=C(NCCc1cccs1)c1noc(-c2ccc(F)cc2)n1	16.1%	·	·	·	·	·
CCOC(=O)N1CCC(NC(=O)c2ccc3c(c2)N(Cc2ccc(C)cc2)CCS3)CC1	6.0%	6.0%	-0.8	4.7%	-5.4	-7.9
CCCN1CCC(=O)N([C@H](CSc2ccc(OC)cc2)c2ccccc2)CC1	24.2%	1.5%	-39.5	-8.7%	2.8	-92.6*
O=C(c1ccc2ncsc2c1)N(Cc1ccccc1)C1CC1	2.6%	·	·	·	0.7	·
N#Cc1c(SCc2c(Cl)cccc2Cl)nc(N)[nH]c1=S	31.6µM*	0.1%	-3.2	-0.4%	-0.1	3.7
CC(C)CCNC(=O)COc1ccc2c3c(c(=O)oc2c1)CCC3	-25.8%	0.1%	-15.6	10µM*	1.3	9.8
CCN1CCN(c2cc(C)c3cc(NC(=O)CCC(=O)Nc4ccc(OC)c(OC)c4)ccc3n2)CC1	?	15.0%	15.0	4.5%	-0.4	-0.3
Cc1nnc(NC(=O)C2CC(=O)N(c3ccc4c(c3)OCCO4)C2)s1 (stereo not given)	11.3%	0.5%	-5.5	-0.7%	-17.5	-0.2
CC(C)CCC(CCN1CCOCC1)c1ccc2c(c1)OCO2 (stereo not given)	?	2.8%	-115.5*	1.0%	2.2	-111.1*
Nc1cc(=O)[nH]c(SCc2cccc3ccccc23)n1	?	-17.6%	-8.1	-0.8%	-2.3	4.2
CN(Cc1ccccc1)C(=O)C[C@@H]1CCNC[C@@H]1Cc1cc(COc2ccccc2)on1	-5.3%[176 µM]	·	·	·	·	·
Cc1cc(C)c(S(=O)(=O)c2ccccc2)c(Cl)n1	0.0%	2.2%	6.7	14.1µM*	-2.9	-14.0
CN(C)c1ccc(-c2noc(C3CCN(S(=O)(=O)c4cccc(Cl)c4)CC3)n2)cc1	-11.5%	1.9%	-11.0	20µM*	-1.1	-12.3
COc1ccc(NC(=O)c2ccc(OC(F)F)cc2)cc1Cl	-4.0%	-0.2%	-21.3	25.1µM*	-4.3	-16.6
O=C(Nc1ccc(F)cc1)N1C[C@@H]2OCC(=O)N(Cc3ccc(OC(F)(F)F)cc3)[C@@H]2C1	0.9%	·	·	·	·	·
SMILES	ALOX12 inh	Chronic BCR inh	hERG WT inh	ClpP mod	LDHA block	KCNH2 3.1 inh
COc1cccc2c1Oc1ncccc1N(c1ccc(C(=O)NCc3ccccc3Cl)s1)C2	-6.9%	·	·	14.1µM*	-4.1	·
Cc1cc2n(n1)C(c1ccccc1)Nc1ccccc1-2 (stereo not given)	-22.3%	?	-17.6	25.1µM*	-5.2	-5.1
Cc1ccc(N=C2C(=O)Nc3ccccc32)c(C)c1	-11.0%	-3.4%	2.0	·	11.7	-22.2
Cc1oc2cc(OC(=O)c3ccco3)ccc2c(=O)c1-c1ccc(Br)cc1	?	·	·	·	-34.1*	·
COC12CC(=O)C(C(C)=O)=C(O)C1(C)c1c(O)c(C)c(O)c(C(C)=O)c1O2 (stereo not given)	39.8µM*	·	·	·	·	·
COc1ccc(CC2(CO)CCN(Cc3cccn3-c3ccccn3)CC2)cc1	16.7%	8.9%	?	·	1.7	-108.4*
CC1(C)Cc2c(sc(NC(=O)C(=O)NCC3CCCO3)c2C(N)=O)CO1 (stereo not given)	12.8%	-0.3%	-95.4*	0.7%	-0.9	3.2
CCOC(=O)C1(CCCc2ccccc2)CCN(Cc2nccn2CC)CC1	-0.3%	4.6%	-13.3	·	-12.3	-92.8*
CCN(CC(=O)Nc1ccc(OC)cc1)C(=O)Cc1cccs1	?	-0.5%	0.0	·	-0.6	-151.5*
Cc1ccsc1C(=O)Nc1ccccc1SCc1ccccc1	-5.2%	·	·	·	9.1	·
OCc1cn(-c2ccccc2)nc1-c1ccc2c(c1)OCCO2	0.0%	?	-1.4	28.2µM*	-0.2	-9.7
CCc1nnc(SCc2cn3c(C)cc(C)nc3n2)n1N	?	6.4%	-0.5	11.2µM*	-4.7	8.0
O=S(=O)(Nc1cc(C(F)(F)F)ccc1N1CCOCC1)c1ccccc1	-8.3%	-5.0%	4.9	3.6%	1.0	2.5
COC(=O)c1c(NC(=O)Cn2cc([N+](=O)[O-])cn2)sc2c1CCC2	13.9%	7.1%	0.2	12.6µM*	-7.3	-10.8
CC(C)(C)c1ccc(Cn2nc(C(=O)O)c3ccccc3c2=O)cc1	-5.9%	·	·	·	5.4	·
COc1ccc(CC2(CO)CCN(Cc3cnn(-c4ccccc4)c3)CC2)cc1	?	-0.2%	-45.3	·	-14.3	-89.2*
CCCCN(C(=O)c1cccnc1OCC)c1c(N)n(Cc2ccccc2)c(=O)[nH]c1=O	7.7%	·	·	·	5.2	·
COc1ccc(/C=C(\NC(=O)c2ccc([N+](=O)[O-])cc2)C(=O)NCCCn2ccnc2)cc1	2.2%	4.3%	-111.3*	1.2%	-3.8	-35.5
O=[N+]([O-])c1cccc(N/N=C/c2cccc(O)c2O)c1	11.2µM*	-5.7%	0.0	·	28.7	16.1
Cc1ccc(C(=O)c2ccc(Oc3ccc(C)c(C)c3)cc2)cc1	11.3%	·	·	·	0.6	·
CC1CC(Nc2ccccc2N)=CC(=O)O1 (stereo not given)	12.5%	?	3.7	-3.0%	0.1	3.1
